Many of the other results were omitted from the sample, so hits are more common in it than they were.
Methyltransferases: Primary Screen for Target Class Profiling of Small Molecule Inhibitors of Methyltransferases | calls only at 40 µM | actives 3.9% (n = 25,000) | purified enzyme, MTase-Glo SAH luminescence; active compounds read low; call rule not given here
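Each enzyme was reacted with SAM and its substrate, with compounds tested once at 40 uM; SAH formed was read by MTase-Glo luminescence.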
Active calls of the source: *; i = inactive; + = active, no number; ! = not confirmed by another sample. % is scaled to controls: 0 for no effect and ±100 for the full control effect.

SMILES	Methyltransferases
Cc1ccc(Cn2c(=O)c3ccccc3n3c(CCC(=O)N4CCN(c5cccc(C)c5C)CC4)nnc23)cc1	i
CN1C(=O)c2cc(C(=O)NCc3ccco3)nn2CC1(C)C(=O)NC1CCCCC1 (stereo not given)	i
CSc1cccc(N2C(=O)CSc3c(c4ccccc4n3C)C2C(=O)NCCC(C)C)c1 (stereo not given)	i
CCC(C)N1C(=O)c2cc3sccc3n2CC1(C)C(=O)NC1CCCCCCC1 (stereo not given)	i
CCc1ccc(-c2cc3n(n2)CC(C)(C(=O)NC2CCCCCC2)N(CC)C3=O)cc1 (stereo not given)	i
CCc1ccccc1NC(=O)CSc1nnc2n(Cc3ccc(C)cc3)c(=O)c3ccccc3n12	i
CN(CCN1C(=O)c2cc3sccc3n2CC1(C)C(=O)NC1CCCCCC1)C1CCCCC1 (stereo not given)	i
CC1(C(=O)NC2CCCCCC2)Cn2c(cc3sccc32)C(=O)N1Cc1ccc(F)cc1 (stereo not given)	i
Cc1cc(C)cc(NC(=O)Cn2nc3n(C(C)C)c(=O)c4ccc(C(=O)NC5CCCC5)cc4n3c2=O)c1	i
O=C(c1ccccc1)N1CCCC2(CC(c3ccccc3)=NO2)C1 (stereo not given)	i
Cc1cc(C(=O)N2CCc3ncnc(N4CCOCC4)c3CC2)n(C)n1	i
O=c1[nH]c2ccc(S(=O)(=O)N(CCO)CCO)cc2[nH]1	i
CCCC1c2cccn2CCN1C(=O)Nc1ccc(C)cc1 (stereo not given)	i
CC1=CC(=O)CC(C)(C)[C@@]1(O)CC[C@@H](C)O[C@@H]1O[C@H](CO)[C@@H](O)[C@H](O)[C@H]1O	i
CC(C)Oc1ccc(CN2C(=O)c3ccc(-c4ccco4)n3CC2(C)C(=O)NC2CCCCC2)cc1 (stereo not given)	i
COc1ccc(O)c(CN2CCCC(Nc3ccc(F)cc3)C2)c1 (stereo not given)	i
Cc1ccccc1Sc1ccc(/C=C2\SC(=S)NC2=O)cc1[N+](=O)[O-]	+
CCC(C)NC(=O)c1ccc2c(=O)n(C)c3nnc(SCc4ccc(F)cc4)n3c2c1 (stereo not given)	i
CNCCC(Oc1ccccc1OC)c1ccccc1 (stereo not given)	i
COc1ccc(-c2cc3n(n2)CC(C)(C(=O)NCc2ccccc2)N(CCc2ccccc2)C3=O)cc1 (stereo not given)	i
COC(=O)c1ncn2c1C(=O)N(CCc1ccccc1)C(C)(C(=O)NC1CCCC1)C2 (stereo not given)	i
Cc1c[nH]c2nccc(Oc3c(F)cc(Nc4cc(Cl)nc(N)n4)cc3F)c12	+
C=C(C)C(=O)OC1[C@@H]2C(=C)C(=O)O[C@@H]2C[C@@H](C)[C@@H]2C=CC(=O)[C@@]12C (stereo not given in full)	i
Cc1ccc(NS(=O)(=O)c2cc3c(cc2C)n(C)c(=O)n3C)cc1C	i
CCn1c(=O)n(CC)c2cc(S(=O)(=O)N3CCN(c4ccc(C)cc4C)CC3)ccc21	i
SMILES	Methyltransferases
CC1(C(=O)NC2CCCCCCC2)Cn2c(ccc2-c2ccccc2)C(=O)N1CCc1cccs1 (stereo not given)	i
Cc1cccc(-c2n[nH]n3c2nc(=O)c2ccc(C(=O)N4CCN(c5cc(C)ccc5C)CC4)cc23)c1	i
Cc1ccc(CCNC(=O)c2cc3n(n2)CC(C)(C(=O)NC2CCCCCC2)N(C)C3=O)cc1 (stereo not given)	i
Cc1cccc(-c2n[nH]n3c2nc(=O)c2ccc(C(=O)N4CCN(c5ccccn5)CC4)cc23)c1	i
CCc1ccccc1NC(=O)Cn1nc2n(C(C)C)c(=O)c3ccc(C(=O)NC(C)CC)cc3n2c1=O (stereo not given)	i
CC1(C)COC(=O)[C@@H]1O[C@@H]1O[C@H](CO)[C@@H](O)[C@H](O)[C@H]1O	i
CCOc1ccc(CCNC(=O)CNC(=O)C2(C)Cn3c(cc4ccccc43)C(=O)N2C)cc1 (stereo not given)	i
Cc1ccc(C)c(S(=O)(=O)c2nnn3c2nc(N2CCCC2)c2ccccc23)c1	i
CN1C(=O)c2cc(C(=O)NCCCc3ccccc3)nn2CC1(C)C(=O)NC1CCCCC1 (stereo not given)	i
CCOC(=O)C1(CCOc2ccccc2)CCN(Cc2ccc(O)c(Cl)c2)CC1	i
CCCn1c(=O)c2ccc(C(=O)NC(C)CC)cc2n2c(=O)n(Cc3cccc(C)c3)nc12 (stereo not given)	i
Cc1ccccc1N1C(=O)c2cc3sccc3n2CC1(C)C(=O)NC1CCCCC1C (stereo not given)	i
CC(C)(C)c1cc2n(n1)CC(C)(C(=O)NCc1ccccc1)N(Cc1ccccc1Cl)C2=O (stereo not given)	i
N#CC(=C(\N)Sc1ccccc1N)/C(C#N)=C(/N)Sc1ccccc1N	+
O=c1cc(-c2ccc(O)c(O)c2)oc2cc(O)cc(O)c12	i
COc1ccc(C(=O)N2CC[C@H](c3nnc(-c4ccccc4)o3)C2)cc1	i
CCc1cc2c(cc3n2CC(C)(C(=O)NC2CCCCC2)N(c2ccc(C)cc2C)C3=O)s1 (stereo not given)	i
COc1ccc(N2C(=O)c3cc(C(C)C)nn3CC2(C)C(=O)NC2CCCCCC2)cc1 (stereo not given)	i
CC(C)[C@@](C)(O)[C@@H]1CN(c2nc(-c3[nH]nc4ncccc34)c(F)cc2Cl)CCN1	+
CC1(C(=O)NCc2ccccc2Cl)Cn2cnc(C(=O)NCc3cccc(F)c3)c2C(=O)N1C1CC1 (stereo not given)	i
CC(C)=CC/C=C(/C)[C@H]1CC[C@]2(C)[C@@H]1[C@H](O)CC1[C@@]3(C)CC[C@H](O)C(C)(C)[C@@H]3[C@@H](O[C@@H]3O[C@H](CO)[C@@H](O)[C@H](O)[C@H]3O[C@@H]3O[C@@H](C)[C@H](O)[C@@H](O)[C@H]3O)C[C@]12C (stereo not given in full)	i
COc1ccc(-c2nnc(-c3ccc(Cl)c(S(=O)(=O)N4CCCCC4)c3)o2)cc1	i
COc1cc2c(cc1O)CC[C@H]1[C@@H]2CC[C@]2(C)[C@H](O)CC[C@@H]12	+
CC(=O)Nc1c2n(c3ccc(F)cc13)CC(C)(C(=O)NC1CCCC1)N(Cc1ccc(F)cc1)C2=O (stereo not given)	i
CN(C)CCCN1c2ccccc2Sc2ccc(Cl)cc21	i
SMILES	Methyltransferases
Brc1cccc(-c2nnn3c2nc(NC2CCCC2)c2ccccc23)c1	i
CCOc1ccccc1CN1C(=O)c2cc3sccc3n2CC1(C)C(=O)NC1CCCCCC1 (stereo not given)	i
CCOCCCNC(=O)c1cc2n(n1)CC(C)(C(=O)NC1CCCC1)N(CC)C2=O (stereo not given)	i
Cc1cccc(N2CCN(C(=O)CCc3nnc4n(CC(C)C)c(=O)c5ccccc5n34)CC2)c1C	+
CC1(C(=O)NC2CCCC2)Cn2c(ccc2-c2ccco2)C(=O)N1C1CC1 (stereo not given)	i
CCCn1c(=O)c2cc(Cl)ccc2n2c(SCc3ccccc3)nnc12	i
COc1ccc(CN2C(=O)c3cc4ccccc4n3CC2(C)C(=O)NCc2ccccc2)c(OC)c1 (stereo not given)	i
COC(=O)CC1OC(C)C2=C(O)c3c(O)cccc3C(=O)C23OC13 (stereo not given)	+
Nc1ncnc2c1c(-c1cccc(OCc3ccccc3)c1)cn2C1CC(CN2CCC2)C1 (stereo not given)	+
CCN(CC)CCOc1ccc(Nc2ncc3cc(-c4c(Cl)cccc4Cl)c(=O)n(C)c3n2)cc1	+
CC#C[C@@H](CC(=O)O)c1ccc(OCc2cccc(-c3ccc(C(F)(F)F)cc3)c2)cc1	+
COc1ccc(-c2cc3n(n2)CC(C)(C(=O)NC2CCCCC2)N(Cc2ccccc2C)C3=O)cc1 (stereo not given)	i
